Experimental findings from ChEMBL document CHEMBL3988442, “University of Dundee, Small-Polar-MMV Screening Library” (2021) are described below.

Structures are written as SMILES. About 13,000 (27%) of roughly 48,000 compounds showed an effect of 50% or more. The list shows a part of the results.

In this test the test system is Wolbachia pipientis. The experiment in a line: Anti-Wolbachia Cell-Based Screen. The format is functional. The arrangement: scale not given: in the data most compounds retested in dose-response had high values. As to conditions: 5 µM.
For the molecule `CCNc1ccnc(-c2ccnc3c2ccn3C)n1`, the “Percent Effect” value is reported as 5.655%. Turning to `Cc1cnc(NC(=O)NCCOc2ncccc2Cl)s1`, the “Percent Effect” value is reported as 12.43%.

On to `Cc1ccccc1CN1CCCN(C2CCOC2=O)CC1` (stereo unspecified), for which the “Percent Effect” value is 1.458%. Next, `Cc1ccc2c(n1)N(CCn1cccn1)CCN(S(C)(=O)=O)C2.O=C(O)C(F)(F)F`: 91.26%. Then `CC1CCCN1Cc1cccc(C(=O)Nc2ccc3[nH]c(=O)oc3c2)c1` (stereo unspecified), with 1.459%; and `Clc1cncc(N2CCCC2c2nnc3n2CCCCC3)n1` (stereo unspecified), with 118.9%. Then `O=C(N1CCCC1)N1CCC(c2nccn2Cc2cscn2)CC1`, with -4.277%; and `Cc1nnc([C@]23COC[C@H]2CN(Cc2nccs2)C3)o1.O=C(O)C(F)(F)F`, with -6.391%; and `O=c1[nH][nH]cc1-c1ccnc(NCCc2cccc(O)c2)n1`, with 135%.

`N#Cc1ccc(C(=O)N2CC(c3nc(-c4ncccn4)no3)C2)cc1`: the “Percent Effect” value is on record as 10.08%. Then `Cc1occc1C(=O)N1C[C@@H]2CN(S(C)(=O)=O)CCO[C@@H]2C1`, with -6.506%; and `Cn1cccc1C(O)CNC(=O)COc1ccccc1F` (stereo unspecified), with -2.595%; and `O=C(CSCC1CC1)N1CCCC(c2nccn2Cc2ccccn2)C1` (stereo unspecified), with -4.276%. Take `CCc1ccc(CNC(=O)CCNS(=O)(=O)c2cn(C)c(C)n2)s1`: the “Percent Effect” value came to -8.825%. Then `CN(C)C(=O)N1CCC2(CC1)CCN(c1ncccn1)C2.O=C(O)C(F)(F)F`, with 115.8%; and `CCOCCN1CCn2c(C)nnc2C1`, with 4.517%; and `CC(C)CN(C(=O)Nc1cccc(C(=O)N(C)C)c1)C1CC1`, with 4.006%. With `COCC(NC(=O)c1cnn(C)c1)c1cccc(C(F)(F)F)c1` (stereo unspecified), the “Percent Effect” value is reported as -8.704%. Then `CCOc1cc(C)nc(N2CCN(C(=O)CC)CC2)n1`, with -2.122%.

As for `COc1cc2c(cc1OC)S(=O)(=O)N(Cc1ccccc1)C2=O`, the “Percent Effect” value is -12.48%. Next, `CC(C)(C)c1ccc(C2(C(=O)NCCS(N)(=O)=O)CC2)cc1`: -15.99%. Then `CC(C)NC(=O)NC[C@H]1OC[C@@H](NCc2ccc(F)cc2)[C@@H]1O`, with 8.979%; and `Cn1cc(CN2CCC(F)(F)C3(CCN(c4ncc(F)cn4)C3)C2)cn1.O=C(O)C(F)(F)F` (stereo unspecified), with 107.8%.

As for `Cc1nn(C)c(N(C)C)c1CNCc1ccc(N(C)C)nc1`, the “Percent Effect” value is 0.9542%. Next, `CCCc1cc(NCc2nc(COC)no2)n2nccc2n1`: -5.978%; `Cc1ccc(CCNc2nccc(-c3cc(C(=O)O)ccn3)n2)o1`: -34.17%; `CCOCC1CN(S(C)(=O)=O)Cc2cnn(C)c21` (stereo unspecified): -13.89%.

`Cc1ncc(-c2nc3cc(S(=O)(=O)N4CCCC4)ccc3n2C)cn1`: the “Percent Effect” value was -2.365%. Then `O=C(CCCn1cncn1)N1CCCC1c1noc(C2CC2)n1` (stereo unspecified), with 94.63%. For `CC1(C)OC(=O)N(CC(=O)N2CCC(c3ccccc3Cl)C2)C1=O` (stereo unspecified), the “Percent Effect” value worked out at 91.31%. As for `O=C(NCCNc1ccccn1)NCC1CCS(=O)(=O)C1` (stereo unspecified), the “Percent Effect” value is reported as 7.118%. Next, `Cc1noc(-c2cccnc2N(C)Cc2ccc([S+](C)[O-])cc2)n1` (stereo unspecified): 9.143%; `CCN1CCN(CCNC(=O)c2sc(C)nc2C)CC1`: 76.69%. Then `CN(CC(=O)N1CC(Oc2ccccc2Cl)C1)Cc1ccncc1`, with -2.119%; and `Cc1ccc(NC(=O)CSCc2cccnc2)nc1`, with 4.357%. For `Cc1cc(C)c2cc(CNCCCN3CCOCC3)c(=O)[nH]c2c1`, the “Percent Effect” value is given as 97.61%.

With `CN(C)c1ncccc1CNC(=O)NCC(c1cccs1)N(C)C` (stereo unspecified), the “Percent Effect” value was found to be 101.5%. Then `CC(C)c1nn(C)c(N(C)C)c1CNCc1ccc2c(c1)OCO2`, with -1.149%. Next, `CS(=O)(=O)NCc1ncn2c1CN(C(=O)CC1CCCC1)CCC2`: -15.27%; `CNS(=O)(=O)c1ccsc1C(=O)OC`: 1.281%; `Cc1cc(C2CN(CC(=O)NCc3ccco3)CCO2)ccc1F` (stereo unspecified): -9.058%. In the case of `CNS(=O)(=O)c1ccc(CNC(=O)c2cc(C)no2)cc1`, the “Percent Effect” value is 3.551%. Next, `CC1CCCCN1C(=O)Cn1cc(I)cn1` (stereo unspecified): 11.08%; `CC(C)NC(=O)CCCn1cnc2ccccc2c1=O`: 103.3%; `N#Cc1cccc(CN2Cc3nccn3CC(COCC3CC3)C2)c1.O=C(O)C(F)(F)F` (stereo unspecified): 104.1%. Next, `O=C(NCCN1CCCCCC1)c1coc(COc2ccc(F)cc2)n1`: -5.25%; `CCc1nnc2n1CCN(Cc1noc(-c3cccc(C)c3)n1)C2`: -12.68%; `OCC1(O)CCCN(Cc2ccc(-c3cc[nH]n3)s2)CC1` (stereo unspecified): 3.83%. Next, `O=C(NC[C@H]1OC[C@@H](NCc2ccc(F)cc2)[C@@H]1O)N1CCOCC1`: -11.78%. As to `Cn1ccc(CS(=O)(=O)Cc2ccccc2)cc1=O`, the “Percent Effect” value is listed as -1.625%. Then `Cc1cc(C(=O)Nc2cc(C3CC3)n[nH]2)c2c(C)nn(C)c2n1`, with 94.33%. For the molecule `Cc1cc(Cl)cc(C)c1CNC1CCN(CC(=O)N(C)C)CC1`, the “Percent Effect” value is on record as -21.25%. As for `O=c1[nH]c(NC2CCCC2)nc2nccc(-c3ccsc3)c12`, the “Percent Effect” value is -12.83%. Next, `O=C(CCC(=O)N1CCCC1c1cccs1)N1CCc2sccc2C1` (stereo unspecified): 12.25%. As to `COc1ccc(CNCc2c(C)nc3sc(C)cn23)c(OC)c1OC`, the “Percent Effect” value is recorded as 49.47%.

`CC(=O)N1CCO[C@@H]2CN(C(=O)NCc3ccccc3)CC[C@@H]2C1`: the “Percent Effect” value is 88.95%. Next, `CCc1nnc(C2Cc3ccccc3CN2Cc2nc(C3CC3)no2)o1` (stereo unspecified): -3.635%; `CN(C)C[C@@H]1C[C@@H]2CN(C(=O)Cc3cccs3)CC[C@@H]2N1C`: 87.94%; `CC(NC(=O)Nc1cc(F)cc(F)c1)c1nc[nH]n1` (stereo unspecified): -15.42%. Next, `Cc1nc(C)n(C2CCCN(C(=O)c3cccc4cn[nH]c34)C2)n1` (stereo unspecified): 1.609%; `Cc1cc(C2CCC2)nc(N2CCN(Cc3nccn3C)CC2)n1`: -10.5%; `Cn1cccc1C(CNC(=O)c1ccc(F)cc1F)N1CCCCCC1` (stereo unspecified): 2.493%. Take `Cc1cc(CN(C)C(=O)c2ccc(F)cc2F)no1`: the “Percent Effect” value turned out to be 11.87%. Consider `CC(C)Nc1nc2c(cc1C(=O)N(C)C)CCNCC2.O=C(O)C(F)(F)F.O=C(O)C(F)(F)F`, for which the “Percent Effect” value is listed as -6.085%. For the molecule `O=C(O)C(F)(F)F.O=C([C@H]1C[C@@H]2CCN(c3cccc(F)c3)C[C@H]2O1)N1CCCC1`, the “Percent Effect” value worked out at 111.1%. As to `CC(C)c1cc(=O)[nH]c(-c2ccccc2CN2CCC(C)(C)C2)n1`, the “Percent Effect” value is 32.6%.
